Anthrax LF inh2: blocks Bacillus anthracis lethal factor protease; AID 588501; multiplex microsphere protease cleavage assay, LF; actives 0.12% (n = 360,000); inhibition, % at 10 µM; P15917
Bead autofluor: compound fluorescence in toxin protease inhibitor counterscreen | actives 3.1% (n = 360,000) | fluorescence intensity (test concentration not listed) | compound autofluorescence counterscreen, microsphere flow cytometry; stronger effect = higher value | AID 624483; in the data active = fluorescence intensity above about 16000; inconclusive = no clear call, values can overlap the other calls
BoNT F protease: blocks Botulinum neurotoxin F light chain protease; Multiplex microsphere protease cleavage assay, flow cytometry; inhibition, % at 10 µM; actives 0.22% (n = 360,000); in the data active = inhibition above about 35%, passing the limit was not always enough; inconclusive = no clear call, values can overlap the other calls
BoNT A protease: blocks Botulinum neurotoxin A light chain protease; multiplex microsphere protease substrate cleavage, flow cytometry; inhibition, % at 10 µM; actives 0.17% (n = 360,000)
Large screens that a line does not name were inactive. Only some compounds are listed: those with a hit (about 3.5% of all), similar ones and a draw of the others. Cut-off read from the data, not from the text of the source, unless noted: active = inhibition above about 30%; inconclusive = no clear call, values can overlap the other calls; inactive = below that.

COC(=O)c1cccc(NC(=O)CSc2nnc(C3CC3)n2C)c1	none
O=C(COC(=O)c1cccnc1Cl)c1ccc(Cl)cc1Cl	Bead autofluor 19499
COc1ccccc1NC(=O)c1nnn(Cc2ccccc2)c1NC(=O)C(F)(F)F	none
CC1=NN(C(=O)Cc2ccccc2)C(O)(c2cccnc2)C1 (centres undefined)	Bead autofluor 21683, BoNT A protease inconclusive
Cc1cccc(-c2nc(CS(=O)CC(=O)NCCCSC3CCCCC3)c(C)o2)c1 (centres undefined)	Bead autofluor 20646, BoNT A protease inconclusive
O=C1O[C@@H](c2ccccc2)C[C@@H](O)C(=O)CCCc2ccccc21	none
Cc1nn(-c2ccccc2)c2c1C1(C(=O)N3c4c(cccc41)C(C)CC3(C)C)C(C#N)=C(N)O2 (centres undefined)	Bead autofluor 22394
COCCn1cc(C(=O)N2CCC3(CC2)OCCO3)c2c3ccccc3n(C)c2c1=O	none
CCC(C)Nc1c([N+](=O)[O-])cc(C)cc1[N+](=O)[O-] (centres undefined)	Bead autofluor 24719, BoNT A protease inconclusive
CCN(CC)C(c1ccc(C)cc1)c1nnnn1C1CCCCC1 (centres undefined)	none
O=C(NCc1ccc(F)cc1F)[C@@H]1CCCN1C(=O)[C@@H]1CCCN1C(=O)c1cccc2ccccc12	none
CCN(CC)S(=O)(=O)c1cc(NC(=O)Cn2cnc3ccccc3c2=O)ccc1C	Bead autofluor 16361
Cc1cc2cc(CNC(=S)Nc3ccc(OC(F)(F)F)cc3)ccc2n1C	BoNT A protease 59.5
COc1ccc(Cn2c(SCc3cc(C)ccc3C)nc3cc(OC)c(OC)cc3c2=N)cc1	none
CCOC(=O)C1=C(CN2c3ccccc3CC2C)NC(=O)NC1c1ccccc1 (centres undefined)	Anthrax LF inh2 44, BoNT A protease 54
CCOC(=O)Nc1cc(C(=O)OC)ccc1C	Anthrax LF inh2 inconclusive, Bead autofluor inconclusive
COc1ccc(-c2nc(-c3ccc(Br)cc3)no2)c(OC)c1	Bead autofluor 19523
Cc1cc(/C=C\c2ccc3cc(N(C)C)ccc3[n+]2C)c(C)n1-c1ccccc1	BoNT F protease active
C[C@H](CO)N1C[C@H](C)[C@@H](CN(C)C)Oc2c(NS(=O)(=O)c3cn(C)cn3)cccc2C1=O	none
CCOc1ncccc1C(=O)OC(C)C(=O)Nc1ccc(N2CCOCC2)cc1 (centres undefined)	Bead autofluor inconclusive
Cc1ccc(OCCCC(=O)Nc2cc(Cl)ccc2-n2cncn2)cc1	Anthrax LF inh2 inconclusive, Bead autofluor inconclusive
O=C(Nc1ccc(Cl)cc1)c1csc([C@@H]2O[C@H](CO)[C@@H](O)[C@H]2O)n1	none
Cc1nn(-c2ccccc2)c(C)c1C(=O)OCC(=O)N1CCN(S(=O)(=O)c2ccccc2)CC1	Bead autofluor 21834, BoNT A protease inconclusive
Cc1ccc(C2(C)NC(=O)N(CC(=O)NCc3ccccc3Cl)C2=O)cc1 (centres undefined)	none
COc1ccccc1NC(=O)c1nnn(Cc2ccccc2)c1NC(C)=O	Bead autofluor 24511
CCCC(=O)Nc1ccc2oc(-c3ccncc3)nc2c1	Bead autofluor 16375
Cc1cc(C(F)(F)F)nc(SCC(=O)Nc2ccccc2)n1	Bead autofluor 22832, BoNT A protease inconclusive
O=C(NCc1ccccn1)c1cc2cc(Br)ccc2oc1=O	Bead autofluor 25730
CCn1cc(C(=O)c2cccs2)c2ccccc21	Bead autofluor 16945
COC(=O)c1ccccc1NC(=O)COC(=O)c1ccc(C)c(NC(=O)c2ccco2)c1	Bead autofluor 21306, BoNT A protease inconclusive
CCCC1CCC(c2nc(-c3cccnc3)no2)CC1 (centres undefined)	Bead autofluor 19821, BoNT A protease inconclusive
Cc1ccc(-c2nc3ccccn3c2NC(=O)c2ccco2)cc1	none
CC1(C(=O)NS(=O)(=O)c2ccc(F)cc2F)CCN1C(=O)C1(c2ccc(Cl)cc2)CC1 (centres undefined)	none
CN(CC(=O)Nc1cccc([N+](=O)[O-])c1)S(=O)(=O)c1ccccc1	none
Cc1cc(/C=C2\SC(=S)NC2=O)c(C)n1C1CC1	Bead autofluor 20502
CC(=O)N(CC(=O)N(CC(=O)O)c1ccc(Cl)cc1)c1ccc(Cl)cc1	none
CN1CCN(S(=O)(=O)c2ccc(NC(=O)c3csc4ccccc34)cc2)CC1	Bead autofluor 16528, BoNT A protease inconclusive
Cc1ccc(CN2CC(C(=O)Nc3ncccc3C)CC2=O)cc1 (centres undefined)	none
CSc1nsc(SCC(=O)Nc2cccc(C(C)=O)c2)n1	Bead autofluor 21617
COCCNC(=O)CSc1nc2cc(OC)c(OC)cc2c(=O)n1Cc1ccco1	Bead autofluor 16515, BoNT A protease inconclusive
CN1CCN(c2ccccc2NC(=O)Cc2ccc(Cl)cc2)CC1	Bead autofluor 21557
COc1ccc(S(=O)(=O)N2CCC(NC(=O)Nc3ccc(C)cc3)CC2)cc1	Bead autofluor 20464, BoNT A protease inconclusive
CN1OC[C@@H]2CN(Cc3ccccc3)[C@H](c3ccc(N4CCCCC4)cc3)C[C@@H]21	none
Cc1ccsc1C(=O)OCC(=O)Nc1ccc(Cl)cc1C(F)(F)F	none
CCCCOc1ccccc1C1C(C(=O)OC)=C(C)N(C)C(C)=C1C(=O)OC	Bead autofluor 22647
Oc1ccc(C(=Nc2ccccc2)c2ccccc2)c(O)c1	none
Cc1ccc(C)c(S(=O)(=O)NCc2ccc(C(=O)N3CCCCC3C)cc2)c1 (centres undefined)	Bead autofluor 18934
CC(C)[C@H](NC(=O)NCCc1ccc(Cl)cc1)C(=O)O	Bead autofluor 17382, BoNT A protease inconclusive
CC1(C(=O)NS(=O)(=O)C2CC2)CCCN(C(=O)c2cccc(Cl)c2)C1 (centres undefined)	none
CC(C)(C)/C(O)=C(/C#N)c1nc2ccccc2[nH]1	Bead autofluor 23471, BoNT A protease inconclusive
COc1cc(C(=O)N(Cc2ccccn2)CC2CCCO2)cc(OC)c1OC (centres undefined)	Bead autofluor 21493
CCn1c(SCC(=O)NC2CCCCC2)nnc1-c1cc2cccc(OC)c2o1	none
C1CCN(CC2CCCCN2)CC1 (centres undefined)	none
CN(C)/C=C1\C(=O)N(c2ccc(Oc3ccccc3)cc2)CS1=O (centres undefined)	Bead autofluor 22670
Cc1ccccc1CN1CCCNC1=O	none
CC(C)NC(=O)Nc1ccc2c(c1)C(=O)N([C@H](C)CO)C[C@H](C)[C@@H](CN(C)S(=O)(=O)c1ccc(F)cc1)O2	none
COc1ccc(CNC(=O)Cn2nc(C(F)(F)F)c3c2CCC3)cc1	none
CCCN(CCC)CCNC(=O)c1cn(C)c(=O)c2c1c1ccccc1n2C	BoNT F protease inconclusive
CC1(C(=O)NC2CCCCCC2)CCC(=O)N1Cc1ccc2c(c1)OCO2 (centres undefined)	Bead autofluor 16292
O=C(Cc1ccccc1)N1CCCC(c2nc(-c3cccs3)no2)C1 (centres undefined)	Bead autofluor 23522
Cc1ccc(-c2nc(CSCC(=O)NCCCN3CCOCC3)c(C)o2)cc1	none
CC(C)n1c(CNC(=O)c2ccccc2F)nnc1SCC(=O)NC1CCCCC1	none
Cc1ccc(S(=O)(=O)N2C[C@H]3C(=O)C[C@@H](c4ccccc4)N(S(=O)(=O)c4ccc(C)cc4)[C@H]3C[C@H]2c2cccs2)cc1	none
CSc1ccccc1NC(=S)Nc1ccccc1C(F)(F)F	Bead autofluor 19907
O=C(NC1(C(F)(F)F)Oc2ccccc2O1)N1CCC2(CC1)OCCO2	Bead autofluor 21302
CC(=NCC1CCCO1)c1c(O)n(C2CCCCC2)c(=O)[nH]c1=O (centres undefined)	none
N#CCCN(C(=S)NC(=O)C1CCCCC1)c1ccccc1F	none
COc1ccc(N2CCN(c3oc(-c4ccco4)nc3C#N)CC2)cc1	Bead autofluor 20889, BoNT A protease inconclusive
CCc1cc2c(=O)c(-c3nc4ccccc4n3C)c(C)oc2c(CN2CCN(CCO)CC2)c1O	none
Cc1nnc(SCC(=O)Nc2cc(C(N)=O)cc(C(N)=O)c2)n1-c1ccccc1	none
O=c1c2cc(C(F)(F)F)ccc2sn1-c1ccccc1	none
COc1ccc(CNC(=O)CCC(=O)N2CCN(S(=O)(=O)c3cc([N+](=O)[O-])ccc3C)CC2)cc1	none
CCOC(=O)CSc1nc2c(c(-c3ccc(C)o3)c1C#N)CCCC2	Bead autofluor 23315
CC(=O)c1cc(NC(=O)c2cccc(C(F)(F)F)c2)c(=O)oc1/C=C/N(C)C	Bead autofluor 23755, BoNT A protease inconclusive
